Assay outcomes (PubChem)
Sampled rows, rich in hits. Any-hit rate of the full collection: about 4.6%.
TIM10 inh = growth inhibitors of TIM10 yeast strain | S. cerevisiae TIM10 strain growth, BacTiter-Glo luminescence, 24 h | inhibition, % at 10 µM | actives 1.4% (n = 330,000);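 active means inhibition of 40% or more at the single tested concentration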;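 further: wild-type TIM10 isogenic control strain grown at permissive 25 °C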
tim23-1 inh = growth inhibitors of tim23-1 mutant yeast; S. cerevisiae tim23-1 growth, BacTiter-Glo luminescence, 24 h; inhibition, % at 20 µM; actives 1.3% (n = 330,000);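 active means growth inhibition of the mutant yeast at or above 50%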;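 further: temperature-sensitive mutant grown at 25 °C; plate controls were DMSO-treated mutant yeast for no effect and medium wells lacking yeast for full effect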
SKKanGAS inh = SKKanGAS growth inhibition. S. pyogenes SKKanGAS, kanamycin growth, BacTiter-Glo, 6 h. inhibition, % at 7.5 µM. actives 1.3% (n = 300,000);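 active means mean replicate score, as percent of positive control median, at least 50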;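 further: strain carries kanamycin resistance gene driven by streptokinase promoter and grows in 40 µg/ml kanamycin; loss of luminescence reflects streptokinase promoter inhibition or plain growth inhibition; 0% = median of DMSO wells and 100% = positive control at its reference dose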
NALP3 yeast inh = NALP3 inhibition in yeast; actives 0.39% (n = 330,000); AID 2825; Yeast reconstituted NLRP3/ASC/caspase-1, beta-gal luminescence, 24 h; inhibition, % at 10 µM;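 active means inhibition of 50% or more; inactive means inhibition below 50%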;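 further: plate controls were induced DMSO wells for no effect and uninduced yeast grown without galactose for full effect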
tim10-1 inh = growth inhibitors of tim10-1 mutant yeast; S. cerevisiae tim10-1 ts strain growth, BacTiter-Glo, 24 h; inhibition, % at 20 µM; actives 2.2% (n = 330,000); AID 463190;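 active means inhibition of at least 40%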;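 further: mutant grown at 25 °C; 0% = DMSO wells with yeast and 100% = wells holding no yeast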
PfHsp90 yeast 2 = reduces growth (ATP signal) of yeast expressing P. falciparum Hsp90 | S. cerevisiae expressing PfHsp90, BacTiter-Glo ATP, 48 h; yeast lacking PDR1 and PDR3 efflux regulators | inhibition, % at 9.4 µM | actives 0.32% (n = 310,000) | AID 504621;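 active means every replicate shows inhibition above about 80%, whatever the replicate mean, limit read from the data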;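 further: 0% = DMSO neutral controls and 100% = 20 µM radicicol positive controls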
Numbers without * were called inactive.

What do the screens show for `O=C(c1nc2ccccc2s1)N1CCSCC1`?
TIM10 inh: -3; tim23-1 inh: 12; SKKanGAS inh: -6; NALP3 yeast inh: -9; tim10-1 inh: 7; PfHsp90 yeast 2: -18

What do the screens show for `Cc1nc(N2CCC(C)CC2)c2c(C)c(C(=O)Nc3ccccc3C(F)(F)F)sc2n1`?
TIM10 inh: -1; tim23-1 inh: 24; SKKanGAS inh: 58*; NALP3 yeast inh: 18; tim10-1 inh: 3; PfHsp90 yeast 2: 6

How did CCOC(=O)c1sc2ncnc(N3CCN(c4ccc(OC)cc4)CC3)c2c1C do in these assays?
TIM10 inh: 17; tim23-1 inh: 14; SKKanGAS inh: 69*; NALP3 yeast inh: 17; tim10-1 inh: 11; PfHsp90 yeast 2: -19

What do the screens show for `O=[N+]([O-])c1ccc(S(=O)Cc2ccccc2)c([N+](=O)[O-])c1` (configuration not stated)?
PfHsp90 yeast 2: 137*

What do the screens show for `Cc1cc(/C=N/n2cnnc2)c(C)n1-c1ccc(OCc2ccc(Cl)cc2)cc1`?
TIM10 inh: 21; tim23-1 inh: 17; SKKanGAS inh: 62*; NALP3 yeast inh: 27; tim10-1 inh: 17; PfHsp90 yeast 2: -11

How did COc1cc(C(=O)N/N=C/c2ccc(OC(=O)c3ccccc3Cl)c(OC)c2)ccc1O do in these assays?
TIM10 inh: 3; tim23-1 inh: 12; SKKanGAS inh: 66*; NALP3 yeast inh: 11; tim10-1 inh: 14; PfHsp90 yeast 2: -4

Results for COc1cc(OC)cc(C(=O)NC(C)CNc2ccc(Cl)cc2[N+](=O)[O-])c1 (configuration not stated) ?
TIM10 inh: 3; tim23-1 inh: 12; SKKanGAS inh: -2; NALP3 yeast inh: 24; tim10-1 inh: 19; PfHsp90 yeast 2: 17

How did COc1cccc(C2CC(c3ccccc3Cl)Nc3ncnn32)c1 (configuration not stated) do in these assays?
PfHsp90 yeast 2: -1

How did CCOc1ccc(C(=O)N/N=C(\c2ccccc2)c2ccccn2)cc1 do in these assays?
TIM10 inh: 17; tim23-1 inh: 46; SKKanGAS inh: 69*; NALP3 yeast inh: 24; tim10-1 inh: 33; PfHsp90 yeast 2: -7

Results for CCOc1ccc(Oc2ccc(NC(=O)[C@@H](NC(N)=O)[C@@H](C)CC)cc2)cc1 ?
TIM10 inh: 5; tim23-1 inh: -17; SKKanGAS inh: 1; NALP3 yeast inh: -11; tim10-1 inh: 4; PfHsp90 yeast 2: -15

How did O=C(NCc1ccccn1)C(=O)Nc1nc(C23CC4CC(CC(C4)C2)C3)cs1 do in these assays?
TIM10 inh: 10; tim23-1 inh: 39; SKKanGAS inh: 75*; NALP3 yeast inh: 11; tim10-1 inh: 16; PfHsp90 yeast 2: 2

Results for O=C(NNC(=S)NC(=O)c1ccc(Br)cc1)c1cccc([N+](=O)[O-])c1 ?
TIM10 inh: -16; tim23-1 inh: -18; SKKanGAS inh: 102*; NALP3 yeast inh: 31; tim10-1 inh: -17; PfHsp90 yeast 2: -18

How did Cc1ccc(-c2n[nH]c3c2CCC3)cc1 do in these assays?
TIM10 inh: 28; tim23-1 inh: 35; SKKanGAS inh: 55*; NALP3 yeast inh: 44; tim10-1 inh: 11; PfHsp90 yeast 2: -5

How did C/C(=N\Nc1nc2ccc(Cl)cc2o1)c1ccccc1 do in these assays?
TIM10 inh: 30; tim23-1 inh: 45; SKKanGAS inh: 68*; NALP3 yeast inh: -2; tim10-1 inh: 26

How did CCN(CC)S(=O)(=O)c1cccc(C(=O)Nc2cc(C)cc(C)c2)c1 do in these assays?
TIM10 inh: 31; tim23-1 inh: -13; SKKanGAS inh: -2; NALP3 yeast inh: 5; tim10-1 inh: 34; PfHsp90 yeast 2: -6

What do the screens show for `O=C(NNC(=O)c1cccnc1SCc1cccc([N+](=O)[O-])c1)c1ccc(F)cc1`?
TIM10 inh: -6; tim23-1 inh: 2; SKKanGAS inh: -4; NALP3 yeast inh: 2; tim10-1 inh: 16; PfHsp90 yeast 2: 11

How did Cc1onc(-c2ccccc2)c1C(=O)NC(=S)NNC(=O)c1ccc(O)cc1 do in these assays?
TIM10 inh: -2; tim23-1 inh: 21; SKKanGAS inh: 106*; NALP3 yeast inh: 21; tim10-1 inh: 17; PfHsp90 yeast 2: 5

What do the screens show for `CCOC(=O)c1ccc(N=c2sc(C(=O)OC)cc(=O)n2-c2ccc(C(=O)OCC)cc2)cc1`?
TIM10 inh: 24; tim23-1 inh: 20; SKKanGAS inh: 2; NALP3 yeast inh: 9; tim10-1 inh: 15; PfHsp90 yeast 2: -21

Results for CC(=O)NC1=NC(=O)/C(=C/c2cn(C(C)=O)nc2-c2ccccc2)S1 ?
TIM10 inh: -21; tim23-1 inh: -1; SKKanGAS inh: 6; NALP3 yeast inh: 6; tim10-1 inh: 5; PfHsp90 yeast 2: 19

Results for CCCC(=O)Nc1ccc(C2C(=O)c3ccccc3C2=O)cc1 ?
TIM10 inh: 14; tim23-1 inh: 20; SKKanGAS inh: -1; NALP3 yeast inh: 14; tim10-1 inh: 25; PfHsp90 yeast 2: -7

How did CC(Sc1n[nH]c(-c2ccccc2)n1)C(=O)c1c(N)n(C)c(=O)n(C)c1=O (configuration not stated) do in these assays?
TIM10 inh: -10; tim23-1 inh: -14; SKKanGAS inh: -3; NALP3 yeast inh: 13; tim10-1 inh: -16; PfHsp90 yeast 2: 4

What do the screens show for `CN(C)S(=O)(=O)c1cccc(CSc2cccc[n+]2[O-])c1`?
TIM10 inh: 7; tim23-1 inh: 11; SKKanGAS inh: 14; NALP3 yeast inh: -3; tim10-1 inh: 14; PfHsp90 yeast 2: 5

What do the screens show for `CCN(c1ccc(OC)cc1)S(=O)(=O)c1nnc(NC(=O)c2ccccc2Cl)s1`?
TIM10 inh: 14; tim23-1 inh: 17; SKKanGAS inh: 50*; NALP3 yeast inh: 16; tim10-1 inh: 12; PfHsp90 yeast 2: -5

What do the screens show for `CCn1c(NCc2cccs2)nc2ccccc21`?
TIM10 inh: -1; tim23-1 inh: 10; SKKanGAS inh: -1; NALP3 yeast inh: 13; tim10-1 inh: 2; PfHsp90 yeast 2: -10

Results for Cc1ccc(S(=O)(=O)N2CCN(Cc3ccccc3C(F)(F)F)CC2)cc1 ?
TIM10 inh: -11; tim23-1 inh: 16; SKKanGAS inh: -13; NALP3 yeast inh: 20; tim10-1 inh: 13

How did c1ccc(CNc2nc(-c3ccccn3)nc3ccccc23)cc1 do in these assays?
TIM10 inh: 28; tim23-1 inh: -15; SKKanGAS inh: 93*; NALP3 yeast inh: 48; tim10-1 inh: 12; PfHsp90 yeast 2: -15

How did Cc1nc(N2CCOCC2)nc2c1CCC2 do in these assays?
TIM10 inh: -1; tim23-1 inh: -5; SKKanGAS inh: 6; NALP3 yeast inh: -17; tim10-1 inh: 5; PfHsp90 yeast 2: 11

Results for COc1ccc(CCNC(=O)c2ccc3c(c2)OCCO3)cc1 ?
TIM10 inh: 2; tim23-1 inh: 20; SKKanGAS inh: 9; NALP3 yeast inh: 17; tim10-1 inh: 1; PfHsp90 yeast 2: 2
